# Records with an inconclusive call do not appear. A call without a number means that no potency is given here. Calls of active or inactive are those of the source. The call rests on the fitted dose curve; in most records, active means well fitted inhibition curve with a large enough effect; inconclusive means small, poorly fitted or top-dose-only effect; inactive means flat fitted curve, though single readings scatter.
# How the values were obtained:
# Experiment in all cases: qHTS profiling for inhibitors of Plasmodium falciparum proliferation (AID 504749); further: nearly all actives have a fitted effect of over 60% in size
# Conditions in all cases: P. falciparum in erythrocytes, SYBR Green DNA, 72 h; series mostly up to 28.7 µM
# CP262 = tested on: CP262
# In short: (§1)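 Infected RBCs, 0.3% parasitemia/2.5% Hct final; cpd 72 h, 37 C, 5% CO2; lysis buffer with saponin/triton/SYBR Green I, o/n RT dark; FI 485/535; norm. to artemisinin (0.29 uM) and DMSO.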
# CP256 = tested on: CP256
# In short: as §1
# CP266 = tested on: CP266
# In short: as §1
# CP269 = tested on: CP269
# In short: as §1
# CP286 = tested on: CP286
# In short: as §1
# CP260 = tested on: CP260
# In short: as §1
# CP265 = tested on: CP265
# In short: as §1
# CP268 = tested on: CP268
# In short: as §1
# CP291 = tested on: CP291
# In short: as §1
# CP297 = tested on: CP297
# In short: as §1
# Potency means the concentration at half of the fitted maximal effect.
Compound,Potency (CP262),Potency (CP256),Potency (CP266),Potency (CP269),Potency (CP286),Potency (CP260),Potency (CP265),Potency (CP268),Potency (CP291),Potency (CP297)
CS(=O)(=O)c1ccc([C@@H](O)[C@@H](COC(=O)CN)NC(=O)C(Cl)Cl)cc1,inactive,–,–,–,–,–,–,–,–,–
OCc1ccccc1,inactive,12.6 µM (active),inactive,–,–,–,–,–,–,–
O=c1n(CC2CO2)c(=O)n(CC2CO2)c(=O)n1CC1CO1 (configuration not stated),–,inactive,inactive,inactive,–,–,–,–,–,–
CCOc1cc(-c2nccc3cc(OC)c(OC)cc23)cc(OCC)c1OCC,–,–,–,–,8.91 µM (active),–,–,–,–,–
CCCOc1cc(N)ccc1C(=O)OCCN(CC)CC,inactive,–,inactive,–,inactive,inactive,inactive,inactive,inactive,–
NC(N)=NCC1COc2ccccc2O1 (configuration not stated),–,–,–,–,–,–,inactive,–,inactive,–
CC(=O)Oc1cc(C(F)(F)F)ccc1C(=O)O,inactive,inactive,inactive,inactive,inactive,–,inactive,inactive,inactive,inactive
CCN(CC)CCC(=O)N1c2ccccc2Sc2ccc(C(F)(F)F)cc21,inactive,–,inactive,inactive,inactive,inactive,inactive,inactive,–,inactive
CCOC(=O)Cc1ccc(-c2ccccc2)cc1,inactive,–,inactive,inactive,inactive,inactive,0.0006 µM (active),inactive,inactive,–
CC(C)(C)CC(C)(C)c1ccc(OCCO)cc1,inactive,–,inactive,inactive,inactive,inactive,inactive,inactive,inactive,inactive
CC(=O)c1ccc2c(c1)N(CCCN1CCN(CCO)CC1)c1ccccc1S2,–,8.91 µM (active),–,10.7 µM (active),8.91 µM (active),–,11.2 µM (active),12 µM (active),–,–
CN1CCCC(CN2c3ccccc3Sc3ccccc32)C1 (configuration not stated),inactive,–,inactive,–,–,–,inactive,–,–,inactive
O[C@@H]([C@H](O)[C@H](O)CBr)[C@H](O)CBr,inactive,–,inactive,inactive,inactive,inactive,inactive,inactive,inactive,inactive
CNC(=O)[C@H](Cc1c[nH]c2ccccc12)NC(=O)[C@@H](CC(=O)NO)CC(C)C,–,–,–,–,–,–,–,–,inactive,–
O=C(O[C@H]1CN2CCC1CC2)N1CCc2ccccc2[C@@H]1c1ccccc1,inactive,–,inactive,–,inactive,inactive,inactive,inactive,inactive,inactive
C[C@]12CCC(=O)C[C@@H]1CC[C@@H]1[C@@H]2CC[C@]2(C)C=CC[C@@H]12,inactive,inactive,inactive,inactive,–,–,inactive,inactive,inactive,inactive

Compound,Potency (CP262),Potency (CP256),Potency (CP266),Potency (CP269),Potency (CP286),Potency (CP260),Potency (CP265),Potency (CP268),Potency (CP291),Potency (CP297)
N#Cc1ccc2c(c1)N(CCCN1CCC(O)CC1)c1ccccc1S2,inactive,–,inactive,–,–,11.2 µM (active),–,–,–,inactive
CCc1ncnc2cc(OC)c(OC)cc12,inactive,inactive,inactive,inactive,inactive,–,inactive,inactive,inactive,inactive
O=C(CCCN1CCN2CCCC2C1)c1ccc(F)cc1 (configuration not stated),inactive,–,inactive,inactive,inactive,–,–,inactive,inactive,–
CN(C)C(=O)CCSC(SCCC(=O)O)c1cccc(/C=C/c2ccc3ccc(Cl)cc3n2)c1 (configuration not stated),inactive,inactive,inactive,inactive,–,–,inactive,inactive,inactive,–
Cn1c(O)c(N=NC(N)=S)c2ccccc21,–,–,inactive,inactive,–,–,–,inactive,–,inactive
CC(=O)Nc1ccc(NC(=S)NC(=O)c2ccc(C(C)(C)C)cc2)cc1,inactive,inactive,inactive,inactive,–,–,–,inactive,inactive,inactive
Cc1c(C)c2c(c(C)c1OC(=O)CCC(=O)O)CC[C@@](C)(CCC[C@H](C)CCC[C@H](C)CCCC(C)C)O2,inactive,inactive,–,inactive,–,–,inactive,inactive,inactive,inactive
C/C(=C\C(=O)OCCCCCCCCC(=O)O)C[C@@H]1OC[C@H](C[C@@H]2O[C@H]2[C@@H](C)[C@H](C)O)[C@@H](O)[C@H]1O,–,0.316 µM (active),–,0.239 µM (active),–,–,–,–,–,–
CO/N=C(\C(=O)N[C@@H]1C(=O)N2C(C(=O)[O-])=C(C[n+]3cccc4c3CCC4)CS[C@H]12)c1csc(N)n1,inactive,inactive,inactive,inactive,inactive,–,inactive,–,inactive,–
O=C(c1cc2ccccc2o1)N1CCN(Cc2ccccc2)CC1,–,10 µM (active),inactive,–,–,–,8.91 µM (active),–,–,–
O=C(Nc1ccc(O)cc1)c1ccccc1O,inactive,–,inactive,inactive,inactive,inactive,–,inactive,inactive,inactive
N[C@@H](Cc1cc(I)c(Oc2ccc(O)c(I)c2)c(I)c1)C(=O)O,inactive,inactive,inactive,–,–,–,–,inactive,–,–
CCCC(CCC)C(=O)OC1C[C@H]2CC[C@@H](C1)[N+]2(C)C (some centres not stated),–,12.6 µM (active),inactive,–,–,–,8.91 µM (active),–,–,–
Oc1cccc(O)c1O,–,inactive,inactive,–,–,–,–,–,–,–
CCCCCCCCCCCCCCCCOCCOCCOCCOCCOCCOCCOCCOCCOCCOCCOCCOCCOCCOCCOCCOCCOCCOCCOCCOCCO,inactive,–,inactive,–,–,11.2 µM (active),–,–,–,–

# Reference: PubChem BioAssay (NCATS)
